Assay results taken from PubChem BioAssay AID686940 (The Scripps Research Institute Molecular Screening Center, 2013).
In all, about 370,000 compounds went through this assay and about 2,600 (0.7%) were called active. The sample holds actives, similar compounds and a random draw of the others, so the mix is not that of the screen. Values without a mark were called inactive.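 How the source made its calls: active means inhibition above a per-plate cutoff, mean inhibition of test wells between control levels plus 3 SD (cut at about 38% in these data); inactive means the rest.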

Biological target: COUP transcription factor 2 (Homo sapiens) (UniProt P24468)
Experiment: NR2F2 transcriptional activity inhibitors, primary screen, cell-based, luciferase reporter, HEK293T, luminescence (AID 686940);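 further: cells cotransfected with COUP-TFII expression vector driving the NGFI-A reporter; 0% = median of COUP-TF2 test wells and 100% = reporter-only cells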
Settings: HEK293T NGFI-A luciferase reporter, at 8.6 µM, active compounds read high

Chain of COUP transcription factor 2 (Homo sapiens) (P24468 whole entry, looked up): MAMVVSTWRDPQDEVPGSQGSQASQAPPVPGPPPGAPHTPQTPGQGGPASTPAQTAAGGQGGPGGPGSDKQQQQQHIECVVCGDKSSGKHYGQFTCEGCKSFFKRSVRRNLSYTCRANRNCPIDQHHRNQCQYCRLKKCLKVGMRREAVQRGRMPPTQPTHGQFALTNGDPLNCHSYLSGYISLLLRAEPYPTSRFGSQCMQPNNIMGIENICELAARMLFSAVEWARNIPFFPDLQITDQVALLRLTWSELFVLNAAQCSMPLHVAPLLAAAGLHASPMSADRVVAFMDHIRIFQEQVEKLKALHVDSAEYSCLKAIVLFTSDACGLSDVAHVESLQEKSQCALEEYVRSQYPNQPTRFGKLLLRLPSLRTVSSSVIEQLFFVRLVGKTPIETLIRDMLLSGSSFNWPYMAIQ

SMILES	inhibition
Cc1cc(C(=O)COc2ccccc2Cl)c(C)n1C1CC1	-24.6%
O=C(NCCc1ccc(F)cc1)c1ccc(S(=O)(=O)N2CCCCC2)cc1	-1.06%
Cc1nn(C(C)C(=O)N2CCOCC2)c(=O)c2nn(-c3ccccc3)c(C)c12 (stereo unspecified)	6.72%
COc1ccc2c(C(C)c3ccc(N)cc3)cn(C)c2c1 (stereo unspecified)	-15.8%
CCCCn1c(SCc2ncc(-c3ccccc3)o2)nc2cc(S(N)(=O)=O)ccc21	47% (active)
Cc1ccc(-n2c(SCC(=O)Nc3ccc(S(=O)(=O)Nc4nccs4)cc3)nnc2-c2ccccn2)cc1	-5.91%
Cc1ccc(C)c(N2CCN(C(=O)Cn3ncn4cccc4c3=O)CC2)c1	10.1%
O=C(CSc1nc2ccccc2s1)NN=Cc1ccc(O)cc1O	-18.2%
COC(=O)c1ccc(C(=O)NC2CC(C)(C)Cc3c2cnn3-c2ccc(F)cc2)nc1 (stereo unspecified)	-4.63%
O=C(CCC(=O)N1CCN(S(=O)(=O)c2ccc(Cl)cc2)CC1)NCc1cccc(C(F)(F)F)c1	53% (active)
COc1ccc(C(=O)Nc2nc(-c3ccc(S(=O)(=O)N4CCOCC4)cc3)cs2)cc1	70.8% (active)
CCOC(=O)C1(Cc2ccccc2)CCN(Cc2cn(C(C)=O)c3ccccc23)CC1	19.5%
COC(=O)C1CN(CCc2ccccc2)CCS(=O)(=O)N1Cc1ccc(F)cc1 (stereo unspecified)	3.48%
Cc1ccc(-c2nc3c(C)cc(Br)cn3c2Cc2ccccc2)cc1	-5.6%
O=C(c1cncc(Br)c1)N1CCN(c2ccc([N+](=O)[O-])cc2)CC1	9.04%
CC[n+]1cc(C)ccc1/C=C/c1ccc(N(C)C)cc1	74.1% (active)
O=C(N1CCOCC1)N1CC[C@H]2[C@H](CCCN2Cc2ccc(F)cc2)C1	6.77%
O=S1(=O)c2c(cccc2N2CC[C@H](O)C2)O[C@@H]2CCN1C2	10.5%
CN(C(=O)c1cccc(NC(=O)Cc2ccc([N+](=O)[O-])cc2)c1)C1CCC1	33.2%
COc1ccc(CN(CCN2CCOCC2)C(=O)c2ccc(C)cc2)cc1OC	-7.96%
CCOC(=O)N1CCN(C(=O)C2CCCN(c3ncnc4c3sc3cccc(F)c34)C2)CC1 (stereo unspecified)	-4.38%
O=C(CSc1nnc(COc2ccccc2)n1-c1ccc(Cl)cc1)Nc1ccc2c(c1)OCO2	7.15%

SMILES	inhibition
COc1ccc(NC(=S)NCc2cccs2)c(OC)c1	6.7%
C=C(C)C#CC(Cc1ccccc1)N(CC1CC1)/C(N)=N/C(=O)OCc1ccccc1 (stereo unspecified)	5.09%
COC(=O)[C@]1(C#N)CC(=O)N(CC2CCCCC2)[C@@H]1c1ccccc1	-5.14%
O=C(NC(Nc1nc2ccc([N+](=O)[O-])cc2s1)(C(F)(F)F)C(F)(F)F)c1ccccc1	74.1% (active)
Cc1nc(CNS(=O)(=O)c2ccc(Oc3ccccc3)cc2)cs1	50.2% (active)
CCC[C@H]1C(=O)CC[C@@]23CCCN2C(=O)CCC[C@@H]13	-13.2%
O=C(OC12CCCN(C1)/C(=C/c1cccnc1)C2)C1CCCC1 (stereo unspecified)	0.25%
COc1ccc(Cn2c(=O)sc3ccccc32)cc1OC	48.4% (active)
COc1ccc(C2(CNC(=O)Cc3ccc(OC)c(OC)c3)CCCC2)cc1	-3.38%
O=C(NC1CCCC1)C1CSCCS(=O)(=O)N1Cc1ccccc1 (stereo unspecified)	0.16%
Clc1c(OCCCn2ccnc2)ccc2ccccc12	-3.68%
O=C(NCc1ccco1)C1CCCN(S(=O)(=O)c2ccc(Cl)s2)C1 (stereo unspecified)	-2.82%
CCOC(=O)[C@]12CCCC=C1N(CCCOC)C(=O)[C@@H]2CC(=O)N1CCOCC1	13%
O=C(O)c1ccc(NC(=O)c2ccc(COc3ccc(Cl)cc3)o2)cc1	-7.9%
CN1OC[C@@H]2CN(S(=O)(=O)c3cccc(C(F)(F)F)c3)[C@H](c3ccc(-c4cc5ccccc5o4)cc3)C[C@@H]21	44.1% (active)
CCOC(=O)[C@]12CCCC=C1N(Cc1ccc(OC)cc1)C(=O)[C@@H]2CC(=O)NCc1cccs1	6.16%
O=C(C1CCN(S(=O)(=O)c2ccccc2)CC1)N1CCN(C2CCCCC2)CC1	-29.2%
O=S1(=O)c2ccc(Br)cc2OC[C@@H](Cc2ccccc2)N1Cc1cn(Cc2ccco2)nn1	8.82%
O=C1C=C(c2ccnc3cc(Cl)ccc23)C[C@@H](c2ccc3c(c2)OCO3)C1	56% (active)
COc1ccc(-n2c(SCC(=O)NC3CCCC3)nnc2-c2ccncc2)cc1	4.6%
CC(CCN1CCC(C(O)(c2ccccc2)c2ccccc2)CC1)Oc1ccc(Cl)cc1 (stereo unspecified)	3.23%
O=C(c1cccc(C(F)(F)F)c1)N1CC[C@H]2[C@H](CCCN2Cc2cc(F)cc(F)c2)C1	2.53%

SMILES	inhibition
CN(CCc1ccccc1)C(=O)Cn1nc(-c2ccccc2)ccc1=O	2.95%
Cn1nccc1C(=O)NC1CCCc2c1cnn2-c1ccccc1F (stereo unspecified)	63.7% (active)
O=C(NC1CCCCN(Cc2ccc(Cl)cc2)C1=O)c1ccc(Br)cc1 (stereo unspecified)	12.4%
COc1ccnc(NC(=S)N2CCN(c3ncc(C(F)(F)F)cc3Cl)CC2)c1	-6.96%
O=C(Cc1cccs1)Nc1ccc([N+](=O)[O-])cc1	1.87%
COc1ccc(NS(=O)(=O)c2ccc(NC(=O)c3ccc(N(C)S(C)(=O)=O)cc3)cc2)cc1	60.6% (active)
CC(=O)Oc1ccc(C(=O)Nc2nccs2)cc1	-23.1%
O=C(CSc1nnc(-c2ccccn2)n1-c1ccc(Cl)cc1)Nc1ccccc1-c1ccccc1	7.79%
COc1ccc(CN2C/C(=C/c3ccccc3)N3C(=O)C[C@@H](c4ccccc4)N=C23)c(OC)c1	4.08%
CCc1ccc(-c2nn(-c3ccccc3)cc2CSC(=N)N)cc1	-5%
O=C(NCCCc1ccccc1)[C@H](Cc1ccccc1)NC1(C(=O)NCCc2c[nH]c3ccccc23)CCC1	7.14%
CCc1c(C)nc(SCC(=O)NC2CCCC2)[nH]c1=O	11.9%
CSc1nccc(NC(=O)c2ccc(C(C)(C)C)cc2)n1	64.5% (active)
COc1ccccc1CNC(=O)CCn1c(=O)sc2ccccc21	4.05%
Cc1ccc(-c2nc(CS(=O)CC(=O)NC3CCCC3)c(C)o2)cc1 (stereo unspecified)	12.9%
c1csc(-c2nnc(SCc3nc4ccccc4[nH]3)o2)c1	-10.7%
CCOC(=O)C1(Cc2cccc(OC)c2)CCN(Cc2csc(C(C)=O)c2)CC1	-6.31%
O=C(Nc1ccc(Cl)c(Cl)c1)N1CC=C(c2ccccc2)CC1	-16.9%
O=C(CC(O)(C(F)(F)F)C(F)(F)F)Nc1ccc(Cl)c(Cl)c1	74.9% (active)
CCCCOCCCNC(=O)C[C@H]1C[C@@]2(C(=O)OC)C(=C[C@H](COCc3ccccc3)O[C@@H]2C)N(Cc2cccc3ccccc23)C1=O	14.6%
C=CCN1C(=O)[C@@H](CC(=O)NCCCOCCCC)[C@]2(C(=O)OCC)CCCCC/C=C/12	-5.26%
Fc1ccc2[nH]c3c(N4CCSCC4)ncnc3c2c1	45.2% (active)

SMILES	inhibition
c1ccc(-c2cnc(CN3CCN(c4ccccc4)CC3)o2)cc1	-25.5%
O=C(c1ccncc1)N1CC[C@H]2[C@H](CCCN2Cc2ccc(F)cc2)C1	-20.6%
Cc1ccc(OCCCC(=O)N2CCOCC2)c(C)c1	-6.33%
COc1cc(CC(=O)Nc2nc(-c3ccc(F)c(F)c3)cs2)cc(OC)c1OC	64.1% (active)
O=S1(=O)c2ccc(N3CCN(Cc4ccccc4F)CC3)cc2Oc2ccccc2CN1Cc1cn(Cc2ccc(Cl)cc2)nn1	-6.71%
COC(=O)c1cc(S(=O)(=O)N2CCN(C(=O)C3CCCO3)CC2)cn1C (stereo unspecified)	-3.24%
CN1C(=O)c2cc(NS(C)(=O)=O)ccc2OC[C@@H]2O[C@@H](CC(=O)NCc3ccc(-c4ccccc4)cc3)CC[C@H]21	-21.8%
Cc1ccc(C(=O)N(Cc2ccccn2)CC2CCCO2)cc1 (stereo unspecified)	-9.77%
COc1ccc(Cn2cc(CN3[C@@H](CC(C)C)COc4cc(Br)ccc4S3(=O)=O)nn2)cc1	0.76%
CCOC(=O)[C@]12CCCC3=C1N(CCC3)C(=O)[C@@H](CC(=O)N1CCSCC1)C2	-5.73%
COc1ccc(NC(=O)C2Cc3c(-c4cccc(NC(C)=O)c4)ccnc3O2)cc1OC (stereo unspecified)	45% (active)
CCC(=O)c1c(CC)c2n3c1=CC[C@H]3CC(Br)C=2 (stereo partly specified)	6.74%
O=C(CSc1nnc(-c2ccccn2)n1-c1ccccc1)Nc1ccc2cn[nH]c2c1	13.3%
Cc1cc2nnc(SCC(=O)N3CCN(c4ccccc4)CC3)n2c(N)n1	8.19%
C=CCN(Cc1ccc2c(c1)OCO2)C(C#CC1CC1)C(C)(C)C (stereo unspecified)	9.73%
O=C(Nc1ccc(CN2CCOCC2)cc1)c1cc(Cl)ccc1Cl	5.94%
Cc1c[nH]c2cccc(-c3ccc(Cl)cc3)c12	1.03%
Cc1ccc(-n2c(SCC(=O)Nc3ccc(S(=O)(=O)Nc4nccs4)cc3)nnc2-c2cccnc2)cc1	8.88%
CCN1/C(=C\c2ccc3ccccc3[n+]2CC)Sc2cc(C)ccc21	73% (active)
CN(C)Cc1cn(-c2ccc(-c3noc4c3C(=O)N(CC(=O)N3CCOCC3)CC4)cc2)nn1	6.87%
